Structures are written as SMILES. Calls of active or inactive are those of the source.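 The calls were made as follows: active = every separate test run called active, meaning the signal drops and a potency is fitted within twice the top valid dose; inconclusive = runs disagree, poor fit, or flat partial inhibition; inactive = all runs inactive, flat, opposite direction or too weak.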

The source of these data is PubChem BioAssay AID602295 (Broad Institute, 2012).

This test deals with Mitogen-activated protein kinase 3 (Homo sapiens) (UniProt P27361). The test can be described thus: inhibition of MAPK3 kinase activity – biochemical, ADP-Glo luminescence, cherry pick, set 2, selectivity assay for Dyrk1A inhibitor NFAT project, dose response (AID 602295). Particulars: ERK1 kinase, 120 min; series mostly up to 10 µM. (In general: In ADP-Glo the light output rises with the ADP produced.)
Mitogen-activated protein kinase 3 (Homo sapiens), sequence (P27361 whole entry, looked up): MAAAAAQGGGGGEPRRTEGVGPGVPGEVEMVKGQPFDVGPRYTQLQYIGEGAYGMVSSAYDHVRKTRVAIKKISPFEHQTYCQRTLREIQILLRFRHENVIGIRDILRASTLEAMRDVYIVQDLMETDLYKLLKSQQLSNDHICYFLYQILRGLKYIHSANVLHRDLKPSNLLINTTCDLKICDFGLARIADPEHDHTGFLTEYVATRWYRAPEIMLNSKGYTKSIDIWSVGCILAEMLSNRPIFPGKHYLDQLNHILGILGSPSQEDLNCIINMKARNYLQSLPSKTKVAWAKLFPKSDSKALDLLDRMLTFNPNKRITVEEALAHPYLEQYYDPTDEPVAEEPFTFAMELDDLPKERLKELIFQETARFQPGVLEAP
Turning to `FC(F)(F)c1cccc(Nc2nccc(-c3ccc4c(c3)OCO4)n2)c1`, the compound was classed as inactive. The same measure for `c1cncc(CNc2nccc(-c3ccc4cn[nH]c4c3)n2)c1`: “inactive”; for `CCOC(=O)c1ccc2ncc(C(=O)OCC)c(Nc3ccc(N4CCOCC4)cc3)c2c1`: “inactive”; for `c1cncc(CNc2ccnc(-c3ccc4cn[nH]c4c3)n2)c1`: “inactive”. Under `c1nc(NCC2CCCC2)c2cc(-c3ccc4c(c3)OCO4)ccc2n1` stands “inactive”. `Brc1cc(Br)cc(CNc2nccc(-c3ccc4c(c3)OCO4)n2)c1`: the outcome was inactive. The same measure for `O=C(Nc1nc(-c2ccncc2)cs1)c1ccco1`: “inactive”. Under `O=[N+]([O-])c1cc(Nc2nccc(-c3ccc4c(c3)OCO4)n2)cc(C(F)(F)F)c1` stands “inactive”. The same measure for `Clc1ccccc1-c1ccc2ncnc(NCc3ccc4c(c3)OCO4)c2c1`: “inactive”; for `COc1ccc(-c2nccc(NCc3ccc(C)cc3)n2)cc1`: “inactive”. In the case of `c1nc(NCC2CCCOC2)c2cc(-c3ccc4c(c3)OCO4)ccc2n1` (stereo not drawn), the compound was classed as inactive.

Consider `Cc1ccsc1CN(C)c1ncnc2ccc(-c3ccc(CO)o3)cc12`, for which the outcome was inactive. As to `Cc1ccc(CN(C)c2ncnc3ccc(-c4ccc5c(c4)OCO5)cc23)o1`, the compound was classed as inactive.

Consider `Brc1ccc(CNc2nccc(-c3ccc4c(c3)OCO4)n2)cc1Br`, for which the result was inactive. Turning to `COc1cccc(Nc2nc(NCCO)c3ccccc3n2)c1`, the compound was classed as inactive. Under `O=C(Nc1nc2ccc(Cl)cc2s1)C1CCCO1` (stereo not drawn) stands “inactive”; under `Cc1nc(CNc2ncnc3ccc(-c4ccoc4)cc23)cs1`, “inactive”. Regarding `COCCNC(=O)c1ccc2c(c1)nc(C)n2-c1cccc(F)c1`, the outcome was inactive. Under `c1cc(-c2ccc3c(c2)OCO3)nc(Nc2ccc3c(c2)OCO3)n1` stands “inactive”. As for `CCN(Cc1cccs1)c1ncnc2ccc(-c3ccc4c(c3)OCO4)cc12`, the outcome was inactive. In the case of `c1cncc(CNc2ccnc(-c3ccc4[nH]ncc4c3)n2)c1`, the compound was classed as inactive. The same measure for `COc1cccc(NC(=O)Nc2ccc3c(c2)N(C)C(=O)CS3)c1`: “inactive”; for `COc1ccc(-c2cc(NCCc3ccncc3)n3ncnc3n2)cc1`: “inactive”. Under `Cc1nc(CN(C)c2ncnc3ccc(-c4ccc5c(c4)OCO5)cc23)cs1` stands “inactive”.

In the case of `O=C(Nc1nc2c(s1)CCCC2)c1ccc(N2C(=O)CCC2=O)cc1`, the call was inactive.

For the compound `c1csc(CNc2ncnc3ccc(-c4ccoc4)cc23)c1`, the compound was called inactive. The same measure for `Fc1cccc(Nc2nc(-c3ccncc3)nc3ccccc23)c1`: “inactive”. The same measure for `Clc1ccc(CNc2nccc(-c3ccc4[nH]ncc4c3)n2)cc1Cl`: “inactive”; for `Cc1ccc(CNc2ncnc3ccc(-c4ccc5c(c4)OCO5)cc23)o1`: “inactive”.

With `N#CCSc1nc(Nc2ccc3c(c2)OCO3)c2ccccc2n1`, the compound was called inactive. In the case of `Clc1ccc(CNc2nccc(-c3ccc4c(c3)OCCO4)n2)cc1Cl`, the outcome was inactive. Turning to `CN(Cc1nccs1)c1ncnc2ccc(-c3ccc4c(c3)OCO4)cc12`, the call was inactive. Under `COc1cccc(Nc2ncnc3sc(C)cc23)c1` stands “inactive”.
